# High-throughput results: PubChem, several laboratories
# Sampled rows, rich in hits. Any-hit rate of the full collection: about 4.1%.
# PolyA inh: yeast polyadenylation inhibition; S. cerevisiae SKY197-pL101 polyadenylation reporter, beta-gal luminescence; efflux-impaired pdr1/pdr3 knockout yeast; score 100 = 6 SD above DMSO; activity score, % at 12 µM; 300,000 compounds, 0.02% hits;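 active = lowest replicate activity score at least 50, where 100 means six control SD above control mean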;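 note: yeast exposed to compound for 9 h at 30 °C; higher score means more reporter readthrough which indicates perturbed polyadenylation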
# hgDAF12 agonist: activates the H. glycines DAF-12 receptor ligand-binding domain; HEK293 GAL4-hgDAF12 UAS-luciferase reporter, agonist luminescence; normalized to butyrate control; activation, % at 6.8 µM; 370,000 compounds, 1.8% hits; AID 687014;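 active = activation above a cutoff set at the mean of all screened compounds plus 3 SD, cut at about 10% in these data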;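 note: 0% = DMSO wells and 100% = sodium butyrate wells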
# DAX1 inh-1: inhibits human nuclear receptor DAX1. P51843. HEK293 Gal4-DAX1 luciferase reporter, luminescence. inhibition, % at 6.75 µM. 340,000 compounds, 0.99% hits. AID 504766;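 active = inhibition above the mean over all tested compounds plus 3 SD, cut at about 4.2% in these data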;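 note: 0% = DAX1-transfected cells with DMSO and 100% = empty-vector control cells with DMSO; inhibition shows as a rise in luminescence from relieved DAX1 repression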
# Target sequence (P51843 207-470 limits assumed): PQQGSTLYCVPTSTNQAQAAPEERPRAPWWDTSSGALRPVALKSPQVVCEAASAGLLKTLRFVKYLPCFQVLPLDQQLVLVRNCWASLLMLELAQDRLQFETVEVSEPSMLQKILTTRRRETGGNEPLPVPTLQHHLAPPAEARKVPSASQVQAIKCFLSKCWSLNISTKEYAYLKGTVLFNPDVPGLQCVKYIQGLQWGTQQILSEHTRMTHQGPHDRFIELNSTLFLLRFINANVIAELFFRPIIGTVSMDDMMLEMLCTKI
# hcDAF12 agonist: activates DAF-12 receptor from parasite H. contortus. 370,000 compounds, 1.4% hits. AID 652067. activation, % at 6.8 µM. HEK293 hcDAF-12 lit1-tk-luc reporter, luminescence; 0% DMSO, 100% Δ7-dafachronic acid;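 active = activation above the mean of all tested compounds plus 3 SD, cut at about 5.5% in these data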;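 note: 100% = response to 3 µM Δ7-dafachronic acid high control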
# DAX1 inh-2: inhibitors of DAX1 repression of SF-1 activated StAR promoter | HEK293T StAR-luciferase reporter, SF-1/DAX-1 repression relief | inhibition, % at 6.8 µM | 370,000 compounds, 1.1% hits | AID 652010;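 active = inhibition above the mean over all tested compounds plus 3 SD, cut at about 3.6% in these data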;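 note: 0% = DAX-1 cells with DMSO and 100% = cells lacking DAX-1 with DMSO; higher inhibition means more luminescence from relief of DAX-1 repression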
# ssDAF-12 act: S. stercoralis DAF-12 activation, primary screen. HEK293 ssDAF-12/GRIP1 lit1-tk-luc reporter, luminescence; % of 3 µM dafachronic acid response. activation, % at 6.8 µM. 370,000 compounds, 1% hits. AID 652126;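 active = activation above the mean over all tested compounds plus 3 SD, cut at about 0.9% in these data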;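 note: 0% = DMSO-only wells and 100% = 3 µM delta7-dafachronic acid wells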
# The depositor's hits bear a star; / = not tested or not shown.
SMILES,PolyA inh,hgDAF12 agonist,DAX1 inh-1,hcDAF12 agonist,DAX1 inh-2,ssDAF-12 act
O=C(CN1C(=O)CCC1=O)Nc1nc(-c2ccccn2)cs1,1.1,0.5,1.0,-0.5,1.0,-0.8
Cc1ccc2c(nc3s/c(=C\c4ccc(-c5ccccc5C(=O)O)o4)c(=O)n32)c1C,-9.7,-2.7,-1.2,0.1,0.0,0.8
C(/C=C/c1ccccc1)=N/N1CCN(c2ccccc2)CC1,-11.8,-0.3,1.7,-1.5,0.1,-0.5
CN1CC(=O)N(CC(=O)N2N=C(c3ccc(Cl)cc3)CC2c2ccco2)C1=O (stereo not given),-3.4,0.2,-0.1,-0.6,0.5,-0.7
Cc1cc(NC(=O)CSc2ccc(-c3cccc([N+](=O)[O-])c3)nn2)no1,-8.7,-1.7,0.4,1.8,4.0*,0.1
Cn1c2ccccc2c2cc(C(=O)N3CCN(CCO)CC3)sc21,9.3,0.6,5.4*,2.6,0.4,0.8
CC(=O)O[C@H]1C=C[C@@H](NC(=O)OC(C)(C)C)C1,/,2.3,/,-1.2,-1.0,-0.9
CCOC(=O)CC[C@H]1CC[C@]2(CCCN(C(=O)c3ccc4ccccc4n3)C2)O1,/,-0.6,/,0.4,-0.5,-1.4
COc1ccc(C2CC(C)(c3ccc(OC)cc3)Nc3ccccc3N2)cc1 (stereo not given),-13.6,12.0*,1.4,5.7*,1.6,-0.5
CN(C)S(=O)(=O)c1ccc2nc(NC(=O)c3cccnc3)sc2c1,-3.3,10.5*,4.7*,2.8,1.1,0.1
CCn1ccc(C(=O)Nc2ccc(N(C)C(C)=O)cc2)n1,-4.9,1.2,3.1,-0.2,-0.1,-0.8
CCOc1ccc(NC(=O)CN2C(=O)C3CCCN3C2=O)cc1 (stereo not given),-4.0,1.7,4.7*,0.6,0.6,-1.1
Cc1cccnc1Nc1nc(-c2ccccn2)cs1,-24.4,3.5,-5.0,1.4,-2.9,-0.6
O=C(O)CCCC[n+]1ccccc1,/,1.2,/,-0.8,0.5,-1.5
Cc1occc1C(=O)NN=C1C2CC3CC(C2)CC1C3,18.3,9.3,3.0,4.3,4.0*,0.5
CCCN1CCCCC(NC(C)=O)C1=O (stereo not given),/,3.4,/,0.1,-0.6,-1.4
Cc1cc(C)c(NC(=O)C2CCCN2C)c(C)c1 (stereo not given),-6.1,1.6,8.0*,0.8,-0.2,-0.9
N/C(=N\OC(=O)CCc1ccccc1)c1ccc(Br)cc1,16.5,2.9,0.0,0.5,0.1,-1.4
Cc1ccc(S(=O)(=O)NCCNc2ccccc2[N+](=O)[O-])cc1,27.4,-0.2,4.3*,-1.0,0.8,-2.2
CC(C)(C)c1ccc(NC(=O)CSc2n[nH]c(=O)n2C2CC2)cc1,/,-4.6,-0.3,0.3,-2.0,-1.0
Cc1ccc(OCCCC(=O)NC2CCCCC2)cc1,0.2,1.2,5.0*,-3.3,-0.4,-0.8
COc1ccccc1CCC[C@@H](CCS(=O)(=O)C(C)C)CC1CCCCC1,/,-1.1,/,-0.9,-0.6,2.2*
Cc1cc(C(=O)COC(=O)CC2Sc3ccccc3NC2=O)c(C)n1-c1cccc(C(F)(F)F)c1 (stereo not given),-2.8,2.2,0.0,4.0,0.5,1.2*
O=C1c2ccccc2NC(c2ccc3c(c2)OCCO3)N1c1ccc2c(c1)OCCO2 (stereo not given),-8.4,11.8*,-1.7,3.6,2.0,0.2
Cn1cccc([N+](=O)[O-])c1=O,/,1.2,-0.6,0.1,0.8,-0.7
SMILES,PolyA inh,hgDAF12 agonist,DAX1 inh-1,hcDAF12 agonist,DAX1 inh-2,ssDAF-12 act
O=C([C@@H]1C[C@H]1c1ccccc1)N1CCC(Oc2cccnc2)CC1,/,-0.3,/,-0.4,0.3,-0.7
CCc1cc(C(=O)NNC(=S)NCC2CCCO2)cs1 (stereo not given),4.7,3.3,0.4,-0.7,0.5,-0.7
CC(C)(C)c1ccc(-c2cc(NC(=O)Cc3c[nH]c4ccccc34)ccc2Nc2cccnc2)cc1,/,1.7,/,3.0,-0.2,1.7*
O=C(NNC(=S)Nc1ccc(F)cc1)c1cccc([N+](=O)[O-])c1,-8.8,1.4,1.0,1.3,0.0,1.8*
CC(Oc1ccc(Br)cc1)C(=O)Nc1ccc(S(=O)(=O)NC2=NCCCCC2)cc1 (stereo not given),/,-1.4,-1.9,1.0,-0.6,-1.1
Cc1c(-c2cc(Br)ccc2O)nc2cc3c(cc2c1C)OCO3,-35.2,4.6,4.3*,0.4,-0.4,-0.7
CCC(C(=O)O)n1c2ccccc2c2cn[nH]c(=O)c21 (stereo not given),-14.4,0.7,-0.9,5.3,0.1,1.0*
COc1ccccc1C(=O)N1CCN(C(=O)[C@@H](Cc2ccccc2)NC(=O)[C@H]2O[C@@H](n3ccc(=O)[nH]c3=O)[C@H](O)[C@@H]2O)CC1,/,-1.2,/,-1.0,-0.3,-1.1
CCOC(=O)C1=C(C)Nc2nc(C)nn2C1c1ccc(OC)c(OC)c1 (stereo not given),5.5,2.4,4.6*,1.0,0.2,-0.8
O=C(CSc1nnc(-c2ccc(O)cc2)o1)N1CCOCC1,-7.5,3.5,1.3,0.8,0.6,-0.7
Cc1ccc(C(=O)C=CC=Cc2ccccc2)cc1,/,3.1,4.5*,-0.3,1.4,-0.6
O=C(c1ccc(Cl)cc1)N1CCc2c([nH]c3ccccc23)C1C(F)(F)F (stereo not given),-12.6,-0.9,-1.2,0.3,0.1,-0.9
COC(=O)c1sc(NC(=S)NC(=O)c2cccc(C)c2)nc1C,6.3,3.4,0.0,0.6,0.4,-0.5
CC(=O)Oc1ccc([C@@H]2COc3c(ccc4c3C=CC(C)(C)O4)C2)c(OC(C)=O)c1,19.3,4.8,4.4*,1.9,0.7,-1.4
Nc1nc(=O)n(C2CC(O)C(CO)O2)cc1Cl (stereo not given),/,5.0,/,1.6,3.0,3.1*
COc1ccc(CC2(CO)CCN(Cc3ccncc3)CC2)cc1,2.6,-2.4,-1.5,-1.4,-1.0,-1.6
Cc1cccc(NC(=O)COc2ccc3c(c2)CCC3)n1,/,6.5,1.4,2.4,3.8*,-0.6
CC(=O)c1ccc(CCCC(=O)O)cc1,0.3,-1.7,4.9*,1.7,-0.5,-1.3
N#Cc1c2c(c(Nc3ccc(F)cc3)n3c1nc1ccccc13)CCCC2,/,11.3*,0.3,-1.6,-0.6,-1.4
O=[N+]([O-])c1ccc(-c2nc3ccc([N+](=O)[O-])cc3[nH]2)cc1,-10.2,0.9,1.2,-0.5,0.7,-0.6
Cc1cc(C)nc(SCC(=O)NN)n1,-9.7,-1.5,-0.3,0.1,0.8,-0.9
COc1ccc(C2C(C(=O)Nc3cc(Cl)ccc3F)CCC(=O)N2c2ccc(OC)cc2)cc1 (stereo not given),/,-2.6,/,-1.6,-0.7,-1.7
Cc1ccccc1CN1[C@@H](C)[C@H](c2ccccc2)Oc2cccc(N3CCCC3)c2S1(=O)=O,/,0.6,/,1.3,1.6,-1.2
O=C(NC1CCCCC1)C(c1ccncc1)N(C(=O)c1csnn1)c1ccccc1F (stereo not given),-5.6,0.2,-1.2,-1.5,0.0,-1.4
